Laboratory results as given in publication PMC5540273 (PLoS ONE, 2017).

Experiments:
Settings in all cases: concentration: 1 μM, replicates: in singlicate; n = 1
[1] = test system: CSNK1G1
[2] = test system: CSNK1G2
[3] = test system: CSNK1G3
[4] = test system: CSNK2A1
[5] = test system: CSNK2A2
[6] = test system: T1, CTK
T1 construct: gene MATK

[7] = test system: DAPK1
[8] = test system: DAPK2
[9] = test system: DAPK3
[10] = test system: T2, DCAMKL1
T2 construct: gene DCLK1
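Further: KINOMEscan kinase panel screen.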

## CC(C)c1nc(-c2cccc(NS(=O)(=O)c3c(F)cccc3F)c2F)c(-c2ccnc(Nc3ccc(N4CCOCC4)nc3)n2)s1 [GSK2008607]
[1]
  %Inh: 21%
[2]
  %Inh: 0%
[3]
  %Inh: 6%
[4]
  %Inh: 7%
[5]
  %Inh: 32%
[6]
  %Inh: 55%
[7]
  %Inh: 2%
[8]
  %Inh: 1%
[9]
  %Inh: 34%
[10]
  %Inh: 57%

## COC(=O)Nc1nc2cc(Oc3ccc(NC(=O)Nc4cc(C(F)(F)F)ccc4F)cn3)ccc2[nH]1.Cl.Cl [GW681170]
[1]
  %Inh: 10%
[2]
  %Inh: 6%
[3]
  %Inh: 18%
[4]
  %Inh: 0%
[5]
  %Inh: 72%
[6]
  %Inh: 0%
[7]
  %Inh: 51%
[8]
  %Inh: 0%
[9]
  %Inh: 9%
[10]
  %Inh: 11%

## O=C(O)C(F)(F)F.O=C(O)C(F)(F)F.O=c1[nH]ccc2nc(N[C@@H]3CCCNC3)nc(Nc3ccc(S(=O)(=O)N4CCOCC4)cc3)c12 [GSK2177277]
[1]
  %Inh: 96.3%
[2]
  %Inh: 98.8%
[3]
  %Inh: 99.2%
[4]
  %Inh: 98.7%
[5]
  %Inh: 98.9%
[6]
  %Inh: 69%
[7]
  %Inh: 98.2%
[8]
  %Inh: 98.1%
[9]
  %Inh: 99.3%
[10]
  %Inh: 98.1%

## COc1cc(Nc2ncc3c(C)nc(-c4cc5ccccc5[nH]4)n3n2)cc(OC)c1OC [GW869516]
[1]
  %Inh: 21%
[2]
  %Inh: 0%
[3]
  %Inh: 29%
[4]
  %Inh: 96.4%
[5]
  %Inh: 99.7%
[6]
  %Inh: 0%
[7]
  %Inh: 0%
[8]
  %Inh: 0%
[9]
  %Inh: 11%
[10]
  %Inh: 17%

## O=C(Nc1cccc(-c2nn3ccccc3c2-c2ccnc(Nc3cccc(C(F)(F)F)c3)n2)c1)c1c(F)cccc1F [GSK292658]
[1]
  %Inh: 0%
[2]
  %Inh: 0%
[3]
  %Inh: 8%
[4]
  %Inh: 7%
[5]
  %Inh: 2%
[6]
  %Inh: 14%
[7]
  %Inh: 0%
[8]
  %Inh: 0%
[9]
  %Inh: 0%
[10]
  %Inh: 49%

## CCn1c(-c2nonc2N)nc2c(C#CC(C)(C)O)ncc(OCCCCN)c21.O=C(O)C(F)(F)F.O=C(O)C(F)(F)F [GSK507274]
[1]
  %Inh: 40%
[2]
  %Inh: 0%
[3]
  %Inh: 15%
[4]
  %Inh: 0%
[5]
  %Inh: 0%
[6]
  %Inh: 2%
[7]
  %Inh: 28%
[8]
  %Inh: 10%
[9]
  %Inh: 82%
[10]
  %Inh: 40%

## CCS(=O)(=O)c1ccc(OC)c(Nc2nccc(-c3c(-c4cccc(NC(=O)c5c(F)cccc5F)c4)nn4ncccc34)n2)c1 [GSK326180]
[1]
  %Inh: 15%
[2]
  %Inh: 4%
[3]
  %Inh: 15%
[4]
  %Inh: 0%
[5]
  %Inh: 0%
[6]
  %Inh: 0%
[7]
  %Inh: 9%
[8]
  %Inh: 0%
[9]
  %Inh: 9%
[10]
  %Inh: 3%

## O=C(NC1CCN(c2ccnc(Nc3ccc(F)cc3)n2)C1)c1cc2ccccc2s1 (centres unmarked) [GSK1379716]
[1]
  %Inh: 20%
[2]
  %Inh: 0%
[3]
  %Inh: 24%
[4]
  %Inh: 0%
[5]
  %Inh: 12%
[6]
  %Inh: 0%
[7]
  %Inh: 19%
[8]
  %Inh: 15%
[9]
  %Inh: 5%
[10]
  %Inh: 18%

## COc1ccc(-c2coc3ccc(-c4nnc(SCc5ccc(OC)c(C(F)(F)F)c5)o4)cc23)cc1
[1]
  %Inh: 0%
[2]
  %Inh: 24%
[3]
  %Inh: 0%
[4]
  %Inh: 22%
[5]
  %Inh: 24%
[6]
  %Inh: 10%
[7]
  %Inh: 15%
[8]
  %Inh: 0%
[9]
  %Inh: 0%
[10]
  %Inh: 38%

## CC(=O)Nc1nc2cnc(Nc3cc(NC(=O)c4cccc(C5(C#N)CC5)c4Cl)ccc3C)nc2s1
[1]
  %Inh: 0%
[2]
  %Inh: 0%
[3]
  %Inh: 0%
[4]
  %Inh: 0%
[5]
  %Inh: 0%
[6]
  %Inh: 52%
[7]
  %Inh: 0%
[8]
  %Inh: 0%
[9]
  %Inh: 0%
[10]
  %Inh: 23%

## O=C(Nc1cccc(-c2nn3ccccc3c2-c2ccnc(Nc3cccc(F)c3)n2)c1)c1c(F)ccc(F)c1Cl [GSK357952]
[1]
  %Inh: 0%
[2]
  %Inh: 0%
[3]
  %Inh: 25%
[4]
  %Inh: 41%
[5]
  %Inh: 12%
[6]
  %Inh: 15%
[7]
  %Inh: 0%
[8]
  %Inh: 0%
[9]
  %Inh: 0%
[10]
  %Inh: 3%

## COc1cccc(-c2ccc3c(NC(=O)C4CC4)n[nH]c3n2)c1 [SB-710903]
[1]
  %Inh: 0%
[2]
  %Inh: 0%
[3]
  %Inh: 10%
[4]
  %Inh: 0%
[5]
  %Inh: 79%
[6]
  %Inh: 0%
[7]
  %Inh: 0%
[8]
  %Inh: 0%
[9]
  %Inh: 13%
[10]
  %Inh: 21%

## CN1CCN(CCCNc2nccc(-c3c(-c4ccc(F)cc4)nn4cc(C(F)(F)F)ccc34)n2)CC1 [GW621581]
[1]
  %Inh: 0%
[2]
  %Inh: 0%
[3]
  %Inh: 16%
[4]
  %Inh: 0%
[5]
  %Inh: 0%
[6]
  %Inh: 0%
[7]
  %Inh: 0%
[8]
  %Inh: 0%
[9]
  %Inh: 100%
[10]
  %Inh: 0%

## O=C(Nc1n[nH]c2nc(-c3ccc(O)cc3)ccc12)C1CC1 [SB-710363]
[1]
  %Inh: 0%
[2]
  %Inh: 0%
[3]
  %Inh: 9%
[4]
  %Inh: 64%
[5]
  %Inh: 87%
[6]
  %Inh: 30%
[7]
  %Inh: 76%
[8]
  %Inh: 0%
[9]
  %Inh: 32%
[10]
  %Inh: 0%

## c1ccc(-c2cnc3nccnn23)cc1 [AH20685]
[1]
  %Inh: 0%
[2]
  %Inh: 5%
[3]
  %Inh: 0%
[4]
  %Inh: 0%
[5]
  %Inh: 0%
[6]
  %Inh: 0%
[7]
  %Inh: 0%
[8]
  %Inh: 0%
[9]
  %Inh: 0%
[10]
  %Inh: 0%

## O=C(Nc1cccc(Oc2ccc3nc(NC(=O)C4CC4)cn3n2)c1)c1ccccc1C(F)(F)F
[1]
  %Inh: 8%
[2]
  %Inh: 0%
[3]
  %Inh: 26%
[4]
  %Inh: 0%
[5]
  %Inh: 0%
[6]
  %Inh: 0%
[7]
  %Inh: 0%
[8]
  %Inh: 5%
[9]
  %Inh: 7%
[10]
  %Inh: 39%

## Cl.Cl.NCC(NC(=O)c1cc(-c2ccccc2)c(-c2ccnc3[nH]ccc23)s1)c1ccccc1 (centres unmarked) [GSK1321561]
[1]
  %Inh: 14%
[2]
  %Inh: 89%
[3]
  %Inh: 81%
[4]
  %Inh: 5%
[5]
  %Inh: 38%
[6]
  %Inh: 0%
[7]
  %Inh: 0%
[8]
  %Inh: 3%
[9]
  %Inh: 12%
[10]
  %Inh: 0%

## CSc1cccc2c(-c3ccncn3)c(-c3ccc(F)cc3)nn12 [GW514786]
[1]
  %Inh: 3%
[2]
  %Inh: 10%
[3]
  %Inh: 21%
[4]
  %Inh: 0%
[5]
  %Inh: 13%
[6]
  %Inh: 0%
[7]
  %Inh: 0%
[8]
  %Inh: 0%
[9]
  %Inh: 0%
[10]
  %Inh: 5%

## CCn1c(-c2nonc2N)nc2c(C#CC(C)(C)O)nc(OC[C@H](N)c3ccccc3)cc21 [GSK943949]
[1]
  %Inh: 0%
[2]
  %Inh: 0%
[3]
  %Inh: 17%
[4]
  %Inh: 0%
[5]
  %Inh: 30%
[6]
  %Inh: 11%
[7]
  %Inh: 0%
[8]
  %Inh: 3%
[9]
  %Inh: 18%
[10]
  %Inh: 12%

## COc1ccc(Nc2nccc(N3CCC(NC(=O)Nc4cccc(OC)c4)C3)n2)cc1 (centres unmarked) [GSK1379742]
[1]
  %Inh: 13%
[2]
  %Inh: 0%
[3]
  %Inh: 20%
[4]
  %Inh: 6%
[5]
  %Inh: 0%
[6]
  %Inh: 0%
[7]
  %Inh: 0%
[8]
  %Inh: 0%
[9]
  %Inh: 0%
[10]
  %Inh: 0%

## CCCCc1nn2ncccc2c1-c1ccnc(Nc2ccc(N3CCN(C)CC3)cc2)n1 [GW684941]
[1]
  %Inh: 0%
[2]
  %Inh: 0%
[3]
  %Inh: 0%
[4]
  %Inh: 0%
[5]
  %Inh: 7%
[6]
  %Inh: 13%
[7]
  %Inh: 0%
[8]
  %Inh: 0%
[9]
  %Inh: 17%
[10]
  %Inh: 17%

## O=c1[nH]cc(-c2ccc(N3CCOCC3)cc2)c2sc(-c3cn[nH]c3)cc12 [GSK2276055]
[1]
  %Inh: 43%
[2]
  %Inh: 43%
[3]
  %Inh: 63%
[4]
  %Inh: 64%
[5]
  %Inh: 79%
[6]
  %Inh: 0%
[7]
  %Inh: 37%
[8]
  %Inh: 19%
[9]
  %Inh: 23%
[10]
  %Inh: 12%

## Oc1cc(Nc2ccnc3cc(I)ccc23)ccc1F [GW552771]
[1]
  %Inh: 0%
[2]
  %Inh: 0%
[3]
  %Inh: 0%
[4]
  %Inh: 23%
[5]
  %Inh: 0%
[6]
  %Inh: 6%
[7]
  %Inh: 0%
[8]
  %Inh: 0%
[9]
  %Inh: 30%
[10]
  %Inh: 0%

## Clc1ccc(-c2nn3ncccc3c2-c2ccnc(Nc3ccc4c(c3)OCCO4)n2)cc1 [GW829116]
[1]
  %Inh: 0%
[2]
  %Inh: 42%
[3]
  %Inh: 23%
[4]
  %Inh: 0%
[5]
  %Inh: 8%
[6]
  %Inh: 36%
[7]
  %Inh: 0%
[8]
  %Inh: 0%
[9]
  %Inh: 0%
[10]
  %Inh: 7%

## CN(c1ccc(NC(=O)Nc2cc(C(F)(F)F)ccc2F)cc1)c1ccnc(Nc2ccc(S(N)(=O)=O)cc2)n1 [GW809893]
[1]
  %Inh: 5%
[2]
  %Inh: 0%
[3]
  %Inh: 18%
[4]
  %Inh: 13%
[5]
  %Inh: 0%
[6]
  %Inh: 23%
[7]
  %Inh: 0%
[8]
  %Inh: 0%
[9]
  %Inh: 0%
[10]
  %Inh: 3%

## COc1cc2c(cc1OCCN1CCNCC1)ncc1c3ccc(C#N)cc3[nH]c21
[1]
  %Inh: 0%
[2]
  %Inh: 0%
[3]
  %Inh: 4%
[4]
  %Inh: 63%
[5]
  %Inh: 92.4%
[6]
  %Inh: 15%
[7]
  %Inh: 14%
[8]
  %Inh: 4%
[9]
  %Inh: 4%
[10]
  %Inh: 38%

## CC(=O)N1CCN(c2ccc(Nc3nccc(-c4sc(C(C)C)nc4-c4cccc(NS(=O)(=O)c5cccc(Cl)c5)c4)n3)cn2)CC1 [GSK1660437]
[1]
  %Inh: 0%
[2]
  %Inh: 0%
[3]
  %Inh: 10%
[4]
  %Inh: 13%
[5]
  %Inh: 0%
[6]
  %Inh: 27%
[7]
  %Inh: 14%
[8]
  %Inh: 0%
[9]
  %Inh: 6%
[10]
  %Inh: 9%

## Cl.NC(=O)c1cccc(Nc2nccc(Nc3ccc(Oc4c(Cl)cccc4Cl)c(Cl)c3)n2)c1 [GW659009]
[1]
  %Inh: 0%
[2]
  %Inh: 2%
[3]
  %Inh: 7%
[4]
  %Inh: 3%
[5]
  %Inh: 45%
[6]
  %Inh: 34%
[7]
  %Inh: 24%
[8]
  %Inh: 8%
[9]
  %Inh: 44%
[10]
  %Inh: 0%

## Nc1ncc(-c2cccnc2)c2scc(-c3ccc4c(c3)CCN4C(=O)Cc3ccccc3)c12 [GSK683281]
[1]
  %Inh: 32%
[2]
  %Inh: 9%
[3]
  %Inh: 58%
[4]
  %Inh: 77%
[5]
  %Inh: 28%
[6]
  %Inh: 9%
[7]
  %Inh: 0%
[8]
  %Inh: 0%
[9]
  %Inh: 27%
[10]
  %Inh: 20%
